Experimental findings from PubChem BioAssay AID485395 (ICCB-Longwood Screening Facility, Harvard Medical School, 2010) are described below.

SMILES strings stand for the structures. In all, about 120,000 compounds went through this assay and about 55 (0.05%) were called active. No stated cut-off is given here; in the data, active means inhibition above about 25% (passing the limit was not always enough); inactive means the rest. For the sample, actives were picked, then their nearest neighbours and some compounds at random.

The subject of the experiment is replicative DNA helicase (DnaC/DnaB), Staphylococcus aureus. Kind of experiment: S. aureus DnaC helicase unwinding inhibition – biochemical, fluorescence unwinding readout, primary screen (AID 485395).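 Further: 0% = mean of negative control wells and 100% = mean of positive control wells.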 As to conditions: purified S. aureus helicase, fluorescence unwinding assay; stronger effect = higher value; concentration not given here.
Regarding `O=C(Cc1c(F)cccc1Cl)OCc1ncc(-c2ccccc2)o1`, the inhibition is -4% (inactive). Regarding `O=C(COC(=O)C1CC1)c1ccccc1Br`, the inhibition is -9% (inactive).

With `O=C(N/N=C/c1ccc(F)cc1)c1n[nH]c2c1CCC2`, the inhibition was 15% (inactive). The value for `CC1Nc2ccc(C(=O)N3CCC4(CC3)OCCO4)cc2NC1=O` (stereo not given) was 34% (inactive); that for `CN1C/C(=C/c2ccc3c(c2)OCCO3)C(=O)/C(=C/c2ccc3c(c2)OCCO3)C1` was 8% (inactive); that for `COC(=O)c1c(Cn2cc(Br)ccc2=O)nc2ccccc2c1C` was 0% (inactive).

For the compound `Cc1ccc(SCc2nnc(-c3c(-c4ccccc4)noc3C)o2)cc1C`, the inhibition is -11% (inactive). In the case of `Cc1c(/C=C(\C#N)C(=O)O)cc(C#N)n1C`, the inhibition was -11% (inactive). Then `Cc1nn(C)c(Cl)c1S(N)(=O)=O`, with 8% (inactive). The value for `CC(C)NC(=O)CCc1c[nH]c2ccccc12` was 13% (inactive).

`Cc1nn(Cc2ccc(Cl)cc2)c(C)c1NC(=O)COCc1cc(-c2cccs2)on1`: the inhibition is -15% (inactive). Regarding `Cc1cc(C)c2nc(-c3ccco3)cc(C(=O)O)c2c1`, the inhibition was 5% (inactive).

Turning to `O=C(NC(c1ccccc1)c1ccccc1)C1COC2C=CC=CC2O1` (stereo not given), the inhibition is 5% (inactive). The value for `COc1ccc(N2CCN(c3nc(N)c4c(N)nc5c(c4c3C#N)CC(=O)N5C)CC2)cc1` was 9% (inactive); that for `O=C(NCC1CCCO1)c1ccc2c(=O)n3c(nc2c1)CCCCC3` (stereo not given) was 2% (inactive); that for `NNC(=O)CNC(=O)c1cccc2ccccc12` was 17% (inactive). The value for `NNC(=O)CCCc1nc2ccccc2s1` was 4% (inactive); that for `NC(=O)C1CCN(C(=O)COc2ccc(Cl)cc2Cl)CC1` was 0% (inactive); that for `CCOc1ccc(-n2c(CSc3nc(C)cc(C)n3)nnc2SC)cc1` was 27% (inactive). Then `Cc1nc2cc(N=Cc3ccc(Cl)cc3)ccc2n1Cc1ccccc1`, with 10% (inactive); and `CC(C)CCNS(=O)(=O)c1ccc2[nH]c3c(c2c1)CCCC3`, with -2% (inactive).

Take `Cc1ccc(C)c(OC(=O)NC(C)(C(F)(F)F)C(F)(F)F)c1C`: the inhibition is 1% (inactive). Then `Cc1[nH]c2ccccc2c1SCCNC(=O)C(C)C`, with -17% (inactive).

As for `Cc1ccc(-c2nc(C#N)c(NCc3ccc4c(c3)OCO4)o2)cc1`, the inhibition was 5% (inactive). The value for `NC(=O)CCc1nc(-c2ccccc2)no1` was -4% (inactive); that for `COc1ccc(C)cc1NC(=O)CSC1CCCC1` was -1% (inactive); that for `[O-][n+]1ccccc1SC1=COCCC1` was 8% (inactive). Regarding `Cc1nn(CC(=O)NCCc2ccccc2)c(=O)c2cc3occc3n12`, the inhibition was 8% (inactive).

Regarding `CC1(C)CC(=NNC(N)=S)CC(C)(C)N1`, the inhibition is 0% (inactive). The value for `CN1C2=C(C(=O)CCC2)C(c2ccc(O)c(Cl)c2)C2=C1CCCC2=O` was 10% (inactive); that for `COC(=O)N/N=C(\C)c1ccc2c(c1)Nc1ccccc1S2` was 8% (inactive); that for `CCOC(=O)COc1ccc2cc(-c3nc4ccccc4s3)c(=O)oc2c1` was -176% (inactive). Then `CCS(=O)(=O)N1CCC(C(=O)OCC(=O)c2cc(C)n(C(C)C)c2C)CC1`, with -5% (inactive); and `COc1ccccc1N=Cc1c(O)n(-c2ccccc2OC)c(=O)[nH]c1=O`, with 8% (inactive). Take `CCOC(=O)c1c(CN2CCN(CC#N)CC2)n(-c2ccccc2)c2ccc(O)cc12`: the inhibition is -1% (inactive). As for `N#Cc1ccc(OCC(=O)N2CCN(c3ccc(O)cc3)CC2)cc1`, the inhibition was 12% (inactive).

As for `CCCn1c(NC(=O)CCCc2nc3ccccc3c(=O)[nH]2)nc2ccccc21`, the inhibition is 6% (inactive). The value for `CCn1c(CNC(=O)c2ccncc2)cc2ccccc21` was 7% (inactive); that for `CCCCNC(=O)Cn1c(-c2ccc(C)cc2)noc1=O` was 10% (inactive). `Cc1cc(F)ccc1S(=O)(=O)Nc1ccccc1C(=O)OCC(=O)N1CCCC1=O`: the inhibition is 4% (inactive).

Turning to `Cc1c(/C=N/NC(N)=S)c2ccccc2n1C`, the inhibition is -2% (inactive).

Consider `Cc1cccc(NC(=O)CNC(=O)c2ccc3c(=O)[nH]c(CN4CCOCC4)nc3c2)c1C`, for which the inhibition is 5% (inactive).

As for `COc1ccccc1C/C(N)=N/OC(=O)c1ccccc1`, the inhibition was 6% (inactive). The value for `CC1=C(C(=O)NCCC(C)C)C2(CCC(C)CC2)OC1=O` (stereo not given) was 1% (inactive). Then `O=C1CCC(C(=O)NN2C(=O)c3cccc4cccc(c34)C2=O)=NN1`, with 10% (inactive); and `CC(C)Cc1nnc(N)s1`, with 5% (inactive); and `CCNC(=O)C1CCN(c2ncnc3c2nc2n3CCCCC2)CC1`, with -22% (inactive). With `N#Cc1c(N)nc2c(c1N)CC(=O)N2c1ccccc1`, the inhibition is -11% (inactive). For `COc1nc(-c2ccccc2)ccc1-c1noc(C(C)C)n1`, the inhibition is 2% (inactive). `Nc1c(NCC(c2ccco2)N2CCCCC2)c(=O)[nH]c(=O)n1Cc1ccccc1` (stereo not given): the inhibition was 9% (inactive).

With `Cc1noc(C)c1COC(=O)c1cccc(S(=O)(=O)N(C)C2CCCCC2)c1`, the inhibition is -11% (inactive).

Turning to `O=C(NCc1ccccc1)N1CCC(CN2CCCCC2)CC1`, the inhibition is 4% (inactive). In the case of `CCC(=O)Nc1ccc(-c2cn3cccnc3n2)cc1`, the inhibition was 5% (inactive). Then `CC(=O)Nc1nonc1Nc1csc(CC#N)n1`, with -1% (inactive); and `Cc1ccc(-n2nc(C)c(C(=O)N(Cc3ccccc3)C(C)C)c2-n2cccc2)cc1`, with 22% (inactive). Then `COc1ccc(/C=C/C(=O)CC(=O)c2ccccc2O)cc1`, with -17% (inactive); and `COC(CNC(=O)C1CCC(CNS(=O)(=O)c2ccc(C)cc2)CC1)OC` (stereo not given), with 9% (inactive); and `O=C(CN1CCC(c2nc(-c3ccncc3)n[nH]2)CC1)N1CCN(c2ccccc2F)CC1`, with -6% (inactive). The value for `O=C(OC1CSC1)c1cccs1` was -1% (inactive). Regarding `COc1ccc(-c2cc3c(n2Cc2ccc(F)cc2)CC(C)(C)CC3=O)cc1`, the inhibition was -11% (inactive). Turning to `COC(=O)c1sc(NC(=O)Cn2cnc3sccc3c2=O)c(C(=O)OC)c1C`, the inhibition is -7% (inactive). Then `Cc1cc(NC(=O)COC(=O)C2=COCCO2)n(-c2ccccc2)n1`, with 4% (inactive); and `C=C(C)CNC(=S)NN`, with -24% (inactive); and `COCCN(Cc1nc2ccccc2c(=O)[nH]1)C(=O)C1=NN(c2cccc(C)c2)C(=O)CC1`, with 4% (inactive).

On to `N#Cc1cccc(OCC(=O)NCC(F)(F)F)c1`, for which the inhibition was 12% (inactive). For the compound `Cc1[nH]n(-c2ccccc2)c(=O)c1CCC#N`, the inhibition is -6% (inactive). The value for `CC1CC(=O)Nc2ccccc2N1C(=O)CSc1ccc2c(c1)OCCCO2` (stereo not given) was 15% (inactive); that for `COc1ccc(/C=N/N2C(=O)c3ccccc3C2=O)cc1OC` was -16% (inactive). The value for `Nc1c(C(=O)Nc2ccccc2C(F)(F)F)sc2[nH]c(=O)c(C(=O)O)cc12` was 15% (inactive). The value for `COC(=O)c1ccc2c(c1)C(=O)/C(=C\c1ccccc1O)O2` was 4% (inactive); that for `COc1ccc(-n2nc(C(=O)NCC(=O)N3CCOCC3)c3ccccc3c2=O)cc1` was -25% (inactive). In the case of `CCCNc1cc(C)nc2nc(-c3ccc(OC)cc3)nn12`, the inhibition is 12% (inactive). The value for `CCOC(=O)c1cnc2c(C)c(C)ccc2c1NCCCN(C)C` was 65% (active).

With `CC(C)CCSc1nc2ccccc2n1CN1CCN(S(=O)(=O)c2ccc(Cl)cc2)CC1`, the inhibition is 3% (inactive). For `Cn1nc(NCc2ccc(Cl)cc2)c(=O)n(C)c1=O`, the inhibition was -8% (inactive). On to `Cc1nc(Nc2nc3ccccc3o2)ncc1C(=O)Nc1ccccc1`, for which the inhibition was 24% (inactive). Consider `COc1ccc(NC(=O)c2ccoc2COc2ccc(C)cc2)cc1`, for which the inhibition is 0% (inactive). The value for `Cc1noc(N)c1C(=O)OCc1ccc(COC(=O)c2c(C)noc2N)cc1` was -28% (inactive); that for `CCOC(=O)c1sc2nc(CN3CCCCC3)nc(NC3CC3)c2c1C` was 16% (inactive); that for `Nc1nc(N)nc(SCC(=O)N2N=C(c3ccc4ccccc4c3)CC2c2ccccc2)n1` (stereo not given) was -3% (inactive). For the compound `COCc1cc(C)nc(SCC(=O)NC2C3CC4CC(C3)CC2C4)c1C#N` (stereo not given), the inhibition is 1% (inactive). The value for `Nc1nnnn1/N=C/c1cccc(Br)c1` was 4% (inactive); that for `CCCSc1nnc(Nc2ccccc2OC)s1` was -21% (inactive); that for `COc1ccc(Br)cc1CN(C)C(C)C(=O)N1CC(C)OC(C)C1` (stereo not given) was -12% (inactive). Take `Cc1ccc(OCCn2cc(/C=C3/C(=O)Nc4cc(Cl)ccc43)c3ccccc32)cc1C`: the inhibition was -483% (inactive). Turning to `CC(=O)Nc1ccc(NC2SC(=O)NC2=O)cc1` (stereo not given), the inhibition is 7% (inactive). Consider `Cc1cc(CNCc2nnc3ccccn23)c(C)n1-c1ccnn1C(C)C`, for which the inhibition is 7% (inactive). The value for `Cc1cc(C(=O)N2CCC(C)CC2)c(C)n1-c1ccc(F)cc1` was 23% (inactive); that for `NC(=O)Cn1c(=O)n(Cc2ccco2)c(=O)c2ccccc21` was 16% (inactive); that for `CCSc1nsc(SCC)c1C(=O)O` was -3% (inactive). The value for `Cc1ccc(-c2cc(C(=O)N3CCCCC3C)[nH]n2)cc1C` (stereo not given) was -28% (inactive); that for `COc1ccc(C(=O)n2c(SC)nc3ccccc32)cc1OC` was -17% (inactive); that for `COCCNC(=O)Cn1cc(/C=C2\C(=O)NC(=O)N(C3CCCCC3)C2=O)c2ccccc21` was -31% (inactive). Regarding `Cc1cn2ccccc2c1P(=Nc1ccccc1)(N1CCOCC1)N1CCOCC1`, the inhibition was 7% (inactive).

As for `CC1CCCCN1S(=O)(=O)c1ccc(I)cc1` (stereo not given), the inhibition is 17% (inactive).

Turning to `CCc1cccc2c(C3=Nn4cnnc4SC3c3ccccc3)c[nH]c12` (stereo not given), the inhibition was 16% (inactive). For the compound `O=C(CSc1ccc2nnc(-c3cccc(F)c3)n2n1)NCc1ccccc1`, the inhibition is -3% (inactive). The value for `CC(=O)Nc1ncc(Cc2ccc(C)cc2)s1` was 7% (inactive); that for `CCc1ccc(C(=O)C(C)Sc2nnc(-c3ccccc3)o2)cc1` (stereo not given) was -5% (inactive). As to `O=C1CCCc2c1cnn2-c1ccccc1`, the inhibition is -10% (inactive). The value for `NCC1CCN(Cc2ccccc2Cl)CC1` was -10% (inactive); that for `CCc1n[nH]c(=S)n1/N=C1\C(=O)N(CC(C)C)c2ccccc21` was 1% (inactive); that for `Cc1ccc(C(=O)COC(=O)c2cc3cc(Br)ccc3oc2=O)cc1` was -19% (inactive).

Consider `COc1cc(C)c2c(=O)c(-c3csc(C)n3)coc2c1`, for which the inhibition is -19% (inactive). As to `CC1=Nc2nc(N3CC(C)OC(C)C3)c(C#N)c3c4c(nc(c23)N1)N(c1ccccc1)C(=O)C4` (stereo not given), the inhibition is 54% (active).
